The campaign covered roughly 200,000 compounds. About 10 (0.005%) were called active. Roughly 8% stayed inconclusive and do not appear here. Calls come from the whole dose curve; as a rule, active = well fitted inhibition curve with a large enough effect; inconclusive = small, poorly fitted or top-dose-only effect, or effect the other way, or another doubt; inactive = no such curve, though single readings can be large or run the other way. A selection follows.
The compounds below were run against Lysosomal alpha-glucosidase (Homo sapiens) (UniProt P10253) (assay: qHTS Assay for Inhibitors of Human alpha-Glucosidase as a Potential Chaperone Treatment of Pompe Disease). Conditions: purified human GAA, 4-MU-alpha-glucoside fluorescence; series mostly up to 76.9 µM.
In short: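 Enzyme (4 nM final) mixed with compound (up to 77 uM), then 4-MU-alpha-D-pyranoside (400 uM final) added; 20 min at room temperature, pH 5.0. Reaction stopped at pH 10, fluorescence read, AC50 derived by Hill fit.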
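Note: plate controls were uninhibited enzyme wells for no effect and no-enzyme background for full effect.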

Activity change, negative = inhibition, inactive:
CC12C(=O)N(c3ccccc3)C(=O)C1C(c1ccccc1)N1CCCN12 (centres undefined) -7.1% [at 15.4 µM]
CSc1nc(C)nc(C2CC2)c1C#N
COc1ccc(C)cc1NC(=O)CSc1nnc(CC(=O)Nc2ccccc2F)n1C
C=CCc1ccc(OCC(O)CN2CCN(Cc3ccccc3)CC2)c(OC)c1 (centres undefined)
O=C(c1ccc(-c2ccccc2)cc1)C1CCCN(C(=O)c2cncs2)C1 (centres undefined)
Cc1c(CCC(=O)O)c(=O)oc2cc3occ(-c4ccccc4)c3cc12 4.78% [at 15.4 µM]
Cc1n[nH]c(=O)n1-c1ccc(C(C)C)cc1
O=C(COC(=O)c1ccncc1)c1ccccc1
O=C(Nc1ccc(S(=O)(=O)Nc2nccs2)cc1)c1cc(=O)[nH]c2ccccc12 -5.51% [at 15.4 µM]
COC(=O)c1ccc(CN2CCN(CCCc3ccccc3)C(CCO)C2)cc1 (centres undefined)
Cc1cc(CO)nn1-c1ccc([N+](=O)[O-])cc1
Cc1ccc2cc(CN(c3ccc(C)c(C)c3)S(C)(=O)=O)c(=O)[nH]c2c1
O=C(Cc1ccccc1)N1CCN(S(=O)(=O)c2ccc([N+](=O)[O-])cc2)CC1
CC(=O)c1c(-c2ccccc2)c2ccccc2[nH]c1=O
c1ccc(-c2cc(N3CCCCC3)c3ccccc3n2)cc1
FC(F)(F)c1ccnc(Oc2ccc(C3=NCCS3)cc2)c1
O=C(O)CC1=C(Nc2ccccc2)C(=O)N(c2ccccc2)C1c1ccc(Cl)cc1 (centres undefined)
CC1CCCN(CC(O)COc2ccc3c(c2)OCO3)C1 (centres undefined)
COc1ccc(/C=C/CN2CCN(Cc3ccc(C)cc3)C(CCO)C2)cc1 (centres undefined)
COc1cc(C)c(Cl)cc1S(=O)(=O)n1ccnc1
CCOC(=O)C1(CC2CCCCO2)CCN(Cc2nc(-c3cccs3)oc2C)CC1 (centres undefined)
O=C(c1ccc(OC2CCN(Cc3ccccn3)CC2)cc1)N1CCCCCC1
c1ccc(Cc2cc[n+](Cc3ccccc3)cc2)cc1
Cc1nc(N)[nH]c(=O)c1Oc1cccc(C(F)(F)F)c1
CC(C)Oc1ccc(CCc2nnc(SCC(=O)O)n2-c2ccccc2)cc1
O=C(NC1C2CC3CC(C2)CC1C3)c1ccc(N2CCNCC2)c([N+](=O)[O-])c1 (centres undefined) -3.61% [at 15.4 µM]
CCN(CC)P(=O)(Nc1ccc(SC(F)F)cc1)c1ccc(N(C)C)cc1NC(=O)c1ccco1 (centres undefined)
C=C(C)COc1ccc(-c2nc(N)ncc2-c2ccccc2OC)c(O)c1
CCN(CCn1cccn1)Cc1nc(-c2ccc(C(=O)OC)cc2)no1
